Measurements from PubChem BioAssay (Tox21).
Records with an inconclusive call do not appear. Where a call stands in place of a potency, no number is given. Activity calls are given as the source filed them. Unless noted, calls come from the whole dose curve; as a rule, active = well fitted curve in the direction sought with a large enough effect in the repeat runs; inconclusive = weak or mixed curves; inactive = no such curve, though single readings can be large; an effect the other way counts as inactive or inconclusive.

Legend:
[1] = molecular target: Aryl hydrocarbon receptor (Homo sapiens) (UniProt P35869); test: qHTS assay to identify small molecule that activate the aryl hydrocarbon receptor (AhR) signaling pathway (AID 743085); note: nearly all actives have a fitted effect of over 15% in size; note: potency is the fitted concentration of half-maximal effect;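 for activation: HG2L7.5c1 human HepG2 liver cells with stably integrated DRE-driven firefly reporter; series mostly up to about 70 µM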
Method in brief: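 Luminescence read-out: ONE-Glo reagent, 30 min at room temperature, in HG2L7.5c1 HepG2 reporter cells treated 24 h at 37C. Viability was measured beforehand by CellTiter-Fluor fluorescence after 30 min at 37C.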

[2] = qHTS assay to identify small molecule that activate the aryl hydrocarbon receptor (AhR) signaling pathway - cell viability counter screen (AID 743086); note: nearly all actives have a fitted effect of over 45% in size; note: potency is the fitted concentration of half-maximal effect
Method in brief: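 HepG2-AhR-luc (HG2L7.5c1) cells, 4000/well, were preincubated 5 h at 37C, exposed to compound in qHTS format for 24 hr at 37C, then given CellTiter-Fluor for 30 min; viability was read as fluorescence in the reporter wells.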

[3] = molecular target: Peroxisome proliferator-activated receptor gamma (Homo sapiens) (UniProt P37231); test: qHTS assay to identify small molecule antagonists of the peroxisome proliferator-activated receptor gamma (PPARg) signaling pathway (AID 743191; calls by dose curve; note: nearly all actives have a fitted effect of over 30% in size; note: potency is the fitted concentration of half-maximal effect)
Method in brief: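 GeneBLAzer PPARg UAS-bla HEK293H cells carrying a UAS-driven beta-lactamase reporter were plated at 3000 cells/well, preincubated 5 h at 37C, then given compound for 17 h at 37C; LiveBLAzer B/G FRET substrate was read after 1 h at room temperature.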

[4] = qHTS assay to identify small molecule antagonists of the peroxisome proliferator-activated receptor gamma (PPARg) signaling pathway - cell viability counter screen (AID 743194); note: nearly all actives have a fitted effect of over 55% in size; note: potency is the fitted concentration of half-maximal effect
Method in brief: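 PPARg-UAS-bla HEK293H cells were plated, rested 5 h at 37 C, then treated with compounds plus rosiglitazone (50 nM final) for 17 h at 37 C; viability was then read by CellTiter-Glo luminescence after 30 min at room temperature.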

[5] = molecular target: Peroxisome proliferator-activated receptor gamma (Homo sapiens) (UniProt P37231); test: qHTS assay to identify small molecule agonists of the peroxisome proliferator-activated receptor gamma (PPARg) signaling pathway (AID 743094; active = well fitted activation curve with a large enough effect in the signal ratio in the repeat runs, not every such curve was filed as active; the % refers to the signal ratio; note: potency is the fitted concentration of half-maximal effect)
Method in brief: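 Beta-lactamase FRET fluorescence was the read-out after a 1 h room-temperature substrate step, following 17 h compound treatment at 37C of HEK293H cells expressing a UAS-driven bla reporter responsive to PPARg.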

[6] = qHTS assay for small molecule agonists of the antioxidant response element (ARE) signaling pathway - cell viability counter screen (AID 743203; calls by dose curve; note: nearly all actives have a fitted effect of over 55% in size; note: potency is the fitted concentration of half-maximal effect)
Method in brief: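 HepG2 cells carrying ARE-driven beta-lactamase; 2,000 cells/well; 5 hrs plating; compound pinned from DMSO; 16 hrs 37C/5% CO2; CellTiter-Glo added; 30 min RT; luminescence.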

[7] = qHTS assay to identify small molecule agonists of the peroxisome proliferator-activated receptor delta (PPARd) signaling pathway - cell viability counter screen (AID 743211); note: nearly all actives have a fitted effect of over 55% in size; note: potency is the fitted concentration of half-maximal effect
Method in brief: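 Read-out: CellTiter-Glo luminescence, 30 min RT, measured in the same wells as the beta-lactamase reporter. Cells: GeneBLAzer PPAR delta UAS-bla HEK293H, 3000 cells/well, compound exposure 17 h at 37C.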

[8] = qHTS assay for small molecule agonists of the antioxidant response element (ARE) signaling pathway (AID 743202; active = well fitted activation curve with a large enough effect in the signal ratio in the repeat runs, not every such curve was filed as active; the % refers to the signal ratio; note: potency is the fitted concentration of half-maximal effect)
Method in brief: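 Read-out: LiveBLAzer B/G FRET substrate fluorescence after 2 h at room temperature, following 16 h compound treatment at 37 C of HepG2 cells carrying an ARE-driven beta-lactamase reporter.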

[9] = qHTS assay for small molecule activators of the heat shock response signaling pathway - cell viability counter screen (AID 743209); note: nearly all actives have a fitted effect of over 50% in size; note: potency is the fitted concentration of half-maximal effect
Method in brief: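 Luminescence from CellTiter-Glo, added after the beta-lactamase FRET read, gave the viability signal. Cells were HSE-bla HeLa treated with DMSO-dissolved compounds for 5 h at 37 C following overnight plating.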

[10] = qHTS assay for small molecule activators of the heat shock response signaling pathway (AID 743210; active = well fitted activation curve with a large enough effect in the signal ratio in the repeat runs, with a control signal flat, not every such curve was filed as active; the % refers to the signal ratio; note: series mostly up to about 63 µM)
Method in brief: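 HSE-bla HeLa cells (beta-lactamase reporter under heat shock response elements) were exposed to compounds for 5 h at 37 C, then loaded with LiveBLAzer B/G FRET substrate for 2.5 h at room temperature before fluorescence reading.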

Sequence of Peroxisome proliferator-activated receptor gamma (Homo sapiens) (P37231 whole entry, looked up): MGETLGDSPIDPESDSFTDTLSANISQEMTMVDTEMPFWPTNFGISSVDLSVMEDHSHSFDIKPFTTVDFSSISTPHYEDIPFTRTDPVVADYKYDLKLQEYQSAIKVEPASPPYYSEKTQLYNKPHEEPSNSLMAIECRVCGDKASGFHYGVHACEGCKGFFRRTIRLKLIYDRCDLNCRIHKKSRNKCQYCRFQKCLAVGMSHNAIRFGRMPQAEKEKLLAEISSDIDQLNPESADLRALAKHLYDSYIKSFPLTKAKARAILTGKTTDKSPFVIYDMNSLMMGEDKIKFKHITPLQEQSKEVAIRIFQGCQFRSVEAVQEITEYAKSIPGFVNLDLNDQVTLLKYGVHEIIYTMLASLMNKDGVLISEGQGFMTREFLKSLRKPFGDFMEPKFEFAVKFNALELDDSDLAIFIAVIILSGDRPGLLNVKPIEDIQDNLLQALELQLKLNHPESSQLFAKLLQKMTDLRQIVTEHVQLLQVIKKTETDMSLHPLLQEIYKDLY
Sequence of Aryl hydrocarbon receptor (Homo sapiens) (P35869 whole entry, looked up): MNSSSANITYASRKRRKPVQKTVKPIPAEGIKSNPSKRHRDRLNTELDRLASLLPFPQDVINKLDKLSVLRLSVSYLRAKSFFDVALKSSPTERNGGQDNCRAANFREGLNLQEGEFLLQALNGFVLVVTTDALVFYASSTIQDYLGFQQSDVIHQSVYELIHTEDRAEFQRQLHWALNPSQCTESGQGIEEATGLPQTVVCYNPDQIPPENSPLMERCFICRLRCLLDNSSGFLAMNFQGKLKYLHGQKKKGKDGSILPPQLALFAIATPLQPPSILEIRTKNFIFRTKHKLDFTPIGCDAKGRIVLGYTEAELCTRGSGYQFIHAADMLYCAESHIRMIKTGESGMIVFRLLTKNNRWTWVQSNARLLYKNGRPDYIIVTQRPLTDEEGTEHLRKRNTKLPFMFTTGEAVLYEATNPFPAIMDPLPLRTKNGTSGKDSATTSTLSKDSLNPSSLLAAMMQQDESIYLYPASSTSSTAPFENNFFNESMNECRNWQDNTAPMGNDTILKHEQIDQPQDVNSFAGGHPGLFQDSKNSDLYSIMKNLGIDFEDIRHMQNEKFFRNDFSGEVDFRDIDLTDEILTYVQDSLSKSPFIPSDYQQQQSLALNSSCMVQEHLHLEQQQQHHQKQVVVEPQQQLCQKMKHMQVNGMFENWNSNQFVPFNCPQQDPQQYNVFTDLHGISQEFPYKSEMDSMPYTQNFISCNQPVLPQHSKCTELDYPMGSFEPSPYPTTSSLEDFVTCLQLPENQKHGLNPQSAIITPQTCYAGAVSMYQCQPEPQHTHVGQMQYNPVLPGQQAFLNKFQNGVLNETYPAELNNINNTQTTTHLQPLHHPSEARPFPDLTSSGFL

Row | Structure (SMILES) | Potency [1] | Potency [2] | Potency [3] | Potency [4] | Potency [5] | Potency [6] | Potency [7] | Potency [8] | Potency [9] | Potency [10]
1 | CC(C(O)c1ccccc1)N(C)CCOC(c1ccccc1)c1ccccc1 (centres undefined) | inactive | inactive | inactive | inactive | – | – | – | – | – | –
2 | CCCCCCCCCCCCCCCC | inactive | inactive | inactive | inactive | inactive | inactive | inactive | – | – | –
3 | CCCC(CC)CCCCCCCN (centres undefined) | inactive | inactive | – | – | inactive | – | inactive | inactive | inactive | –
4 | Cn1cnc2ncnc(N)c21 | inactive | inactive | – | inactive | inactive | inactive | inactive | inactive | – | inactive
5 | Clc1ccc(C(Cn2ccnc2)OCc2ccsc2Cl)c(Cl)c1 (centres undefined) | inactive | 26.6 µM (active) | – | – | inactive | – | 29.8 µM (active) | – | inactive | –
6 | CC(C)N=C(N)/N=C(\N)Nc1ccc(Cl)cc1 | inactive | inactive | – | inactive | inactive | inactive | – | – | inactive | inactive
7 | Oc1c(Br)cc(Br)c2cccnc12 | 0.668 µM (active) | inactive | – | – | inactive | inactive | 2.98 µM (active) | – | – | –
8 | O=C1c2c(O)ccc([N+](=O)[O-])c2C(=O)c2c([N+](=O)[O-])ccc(O)c21 | inactive | 19.2 µM (active) | 6.85 µM (active) | 8.63 µM (active) | – | 3.82 µM (active) | 12.2 µM (active) | – | 10.9 µM (active) | –
9 | CCCCCCCCCCCC(=O)N(CC)CC | inactive | inactive | – | inactive | inactive | inactive | inactive | inactive | inactive | inactive
10 | COc1cc(C(=O)NS(=O)(=O)c2ccccc2C)ccc1Cc1cn(C)c2ccc(NC(=O)OC3CCCC3)cc12 | 26.6 µM (active) | inactive | – | – | 169 nM (active) | inactive | – | 29.8 µM (active) | inactive | –
11 | CCO[Si](CCCSSSSCCC[Si](OCC)(OCC)OCC)(OCC)OCC | inactive | inactive | – | inactive | inactive | inactive | – | inactive | inactive | –
12 | CC(=O)Oc1ccc(C2(c3ccc(OC(C)=O)cc3)Oc3ccccc3NC2=O)cc1 | inactive | inactive | – | inactive | inactive | inactive | inactive | – | inactive | –
13 | C=C1C(C)(C)[C@@]2(Cl)C(Cl)[C@]1(Cl)C(Cl)(Cl)C2(Cl)Cl (some centres undefined) | inactive | inactive | – | – | inactive | – | 38.2 µM (active) | 7.56 µM (active) | – | –
14 | CCOC(=O)COc1ccc(C)cc1 | inactive | inactive | – | inactive | inactive | inactive | inactive | – | – | –
15 | O=C(O)c1cccc(Cl)n1 | inactive | inactive | – | inactive | inactive | inactive | – | – | – | –
16 | O=S(=O)(O)CCCN1CCOCC1 | inactive | inactive | – | inactive | inactive | inactive | – | – | inactive | –
17 | C=CC(C)(CCC=C(C)C)OC(=O)/C=C/c1ccccc1 (centres undefined) | inactive | inactive | – | inactive | inactive | inactive | inactive | – | – | –
18 | CO[C@H]1C=CO[C@@]2(C)Oc3c(C)c(O)c4c(O)c(cc(O)c4c3C2=O)NC(=O)/C(C)=C\C=C/[C@H](C)[C@H](O)[C@@H](C)[C@@H](O)[C@@H](C)[C@H](OC(C)=O)[C@@H]1C | inactive | inactive | – | inactive | inactive | inactive | – | – | inactive | inactive
19 | O=C1NCCN1CCN1CCC(c2cn(-c3ccc(F)cc3)c3ccc(Cl)cc23)CC1 | inactive | 23.7 µM (active) | – | 29.8 µM (active) | inactive | 26.6 µM (active) | 23.7 µM (active) | – | inactive | –
20 | CC(NCCC(c1ccccc1)c1ccccc1)c1ccccc1 (centres undefined) | inactive | 26.6 µM (active) | – | 23.7 µM (active) | inactive | 33.5 µM (active) | – | – | – | –
21 | Cc1cccc(C)c1NC(=O)CN1CCN(CCCC(c2ccc(F)cc2)c2ccc(F)cc2)CC1 | inactive | 11.4 µM (active) | – | 26.6 µM (active) | inactive | – | 18.8 µM (active) | – | – | –
22 | CCCCCCCC/C=C\CCCCCCCC(=O)NCc1ccc(O)c(OC)c1 | inactive | inactive | – | inactive | inactive | – | 23.7 µM (active) | – | – | –
23 | CNC(=S)NN | inactive | 19.3 µM (active) | inactive | inactive | inactive | – | 12.3 µM (active) | – | – | –
24 | Oc1ccc(-c2ccccc2)c(Cl)c1 | inactive | inactive | – | – | inactive | inactive | – | – | – | –
25 | C[C@@H]1CC[C@H]2C(C)(C)[C@H]3C[C@@]12CC[C@@]3(C)O | inactive | inactive | – | inactive | inactive | inactive | – | inactive | – | –
26 | CC(COC(=O)c1ccccc1)OC(=O)c1ccccc1 (centres undefined) | inactive | inactive | – | inactive | inactive | inactive | inactive | – | inactive | –
27 | Cc1ccc(N)cc1O | 15.7 µM (active) | 61.1 µM (active) | 49 µM (active) | inactive | – | inactive | – | – | – | –
28 | CCc1cccc(C)c1 | inactive | inactive | – | inactive | – | inactive | inactive | inactive | – | –
29 | CCN(CC)CCCN(c1ccccc1)C1Cc2ccccc2C1 | inactive | 13.3 µM (active) | inactive | – | – | inactive | – | – | inactive | –
